A selection: hits, their analogues and other compounds. The true share with any hit is near 3.6%.
AmpC detergent – AmpC beta-lactamase inhibition with detergent present | P00811 | AmpC hydrolysis of nitrocefin, absorbance 480 nm, 0.01% Triton | Potency, µM (top dose mostly 114 µM), without a hit: at the highest dose activity change, negative = inhibition, actives largely listed as inhibitors | hit rate 0.041% among 370,000;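 note: 0% = no-compound wells and -100% = no-enzyme wells; nearly all actives have a fitted effect of over 25% in size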
Target sequence (P00811 whole entry, looked up): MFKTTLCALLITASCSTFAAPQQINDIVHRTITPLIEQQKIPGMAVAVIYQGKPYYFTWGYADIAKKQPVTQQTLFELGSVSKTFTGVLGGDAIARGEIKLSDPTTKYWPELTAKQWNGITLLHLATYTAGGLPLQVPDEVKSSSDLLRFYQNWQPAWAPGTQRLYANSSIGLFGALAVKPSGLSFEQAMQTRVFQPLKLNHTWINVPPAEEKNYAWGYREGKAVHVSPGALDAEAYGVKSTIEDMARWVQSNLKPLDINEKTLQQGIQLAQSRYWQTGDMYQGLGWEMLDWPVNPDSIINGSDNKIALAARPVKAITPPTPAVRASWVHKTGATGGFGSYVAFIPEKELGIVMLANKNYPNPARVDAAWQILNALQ
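AmpC (5.3 nM in the dispensed reagent) in 20 mM phosphate pH 7.0 with 0.01% (detergent screen) or 0.0001% Triton X-100 was preincubated with compounds for 15 min at room temperature. Nitrocefin was then added from an 800 uM solution, and hydrolysis was followed at 480 nm.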
FBPA Giardia inh – Giardia lamblia aldolase inhibition; A8B2U2; purified Giardia FBPA; Potency, µM (doses to about 59.6 µM), without a hit: at the top dose activity, negative = inhibition, usual class: inhibitors; hit rate 0.71% among 290,000; note: nearly all actives have a fitted effect of over 55% in size
Target sequence (A8B2U2 whole entry, looked up): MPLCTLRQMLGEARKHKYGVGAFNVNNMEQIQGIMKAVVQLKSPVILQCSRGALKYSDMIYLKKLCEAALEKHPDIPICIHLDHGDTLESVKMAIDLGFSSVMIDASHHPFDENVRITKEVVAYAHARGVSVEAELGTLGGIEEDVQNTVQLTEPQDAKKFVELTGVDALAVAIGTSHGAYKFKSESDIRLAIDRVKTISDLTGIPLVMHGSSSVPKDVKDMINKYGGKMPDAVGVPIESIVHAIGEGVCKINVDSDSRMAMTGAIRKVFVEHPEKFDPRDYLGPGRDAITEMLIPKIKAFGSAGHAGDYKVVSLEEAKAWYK
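Giardia FBPA (40 nM reagent) was preincubated 10 min at RT with compound (up to 57.5 uM final), then substrate plus GAPDH/TPI/NAD/arsenate coupling system with diaphorase/resazurin was added; resorufin fluorescence (525/598 nm) was read after 20 min.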
AmpC inh no detg – AmpC beta-lactamase inhibition without detergent; hit rate 0.52% among 330,000; AmpC nitrocefin hydrolysis, absorbance 480 nm, 0.0001% Triton; P00811; Potency, µM (highest dose often 57.1 µM), without a hit: top-dose activity change, negative = inhibition, usual class: inhibitors;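 note: plate controls were no compound for no effect and no enzyme for full effect; nearly all actives have a fitted effect of over 20% in size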
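AmpC (5.3 nM in the dispensed reagent) in 20 mM phosphate pH 7.0 with 0.01% (detergent screen) or 0.0001% Triton X-100 was preincubated with compounds for 15 min at room temperature. Nitrocefin was then added from an 800 uM solution, and hydrolysis was followed at 480 nm.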
Sm TGR inh – inhibitors of Schistosoma mansoni thioredoxin glutathione reductase; AID 485364; Potency, µM (doses to about 114 µM), without a hit: at the top dose activity change, negative = inhibition, most hits filed as inhibitors; purified TGR, DTNB reduction, TNB absorbance 405 nm; hit rate 3% among 360,000; Q962Y6; note: nearly all actives have a fitted effect of over 60% in size
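First, TGR (20 nM dispensed) and NADPH were mixed with compound. Second, a 15 min room-temperature incubation followed. Third, further NADPH and then DTNB were added to start the reaction. Finally, TNB absorbance was monitored kinetically.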
The depositor's hits bear a star; ? = inconclusive; · = no result given; ! = not active in a repeat. Calls come from the whole dose curve; as a rule, active = well fitted curve in the direction sought with a large enough effect; inconclusive = small, poorly fitted or top-dose-only effect, or another doubt; inactive = no such curve, though single readings can be large; an effect the other way counts as inactive or inconclusive. Unless noted, % is set by controls: 0 for no effect and ±100 for the full control effect; potency is the fitted concentration of half-maximal effect.

SMILES	AmpC detergent	FBPA Giardia inh	AmpC inh no detg	Sm TGR inh
COc1ccc2c(c1)NC(c1cc(Cl)cc(Cl)c1O)c1cccn1-2 (stereo not given)	7.2%	-3.6%	-20.4%	-23.4%
O=C1/C(=C\Nc2ccc(Cl)cc2)CCN1c1ncccn1	-2.1%	-29.0%	-49.0%	15.8µM*
Cc1cc(C)n(CCc2nc(-c3ccc(C)o3)cs2)n1	-1.4%	?	-4.1%	7.94µM*
O=C(c1ccc(CS(=O)(=O)c2ccc(Br)cc2)o1)N1CCN(c2ccc(F)cc2)CC1	5.0%	·	53.1%	0.1%
COc1ccc(OC)c(CCNC(=O)c2cnn(-c3ccccc3Cl)c2C2CCN(C(=O)OC(C)(C)C)CC2)c1	11.0%	·	·	9.3%
CNC(=O)/C=C1\NC(C)(C)Cc2c1ccc1ccccc21	1.3%	-4.3%	30.0%	?
CCS(=O)(=O)c1nc(S(=O)(=O)c2ccc(C)cc2)c(NC(C)c2ccccc2)s1 (stereo not given)	2.4%	·	·	-11.9%
COc1ccc(C(=O)Nc2nc(C)cc(C)n2)cc1	1.5%	-6.2%	19.1%	22.4µM*
Cc1ccc(-n2nnnc2SCC(=O)NCCc2ccccc2)cc1C	-1.7%	·	·	-1.4%
O=C(c1cnccn1)N1CCC2(CC1)CN(c1ccncc1)C2	·	-4.0%	·	·
O=C(COC(=O)CCC(=O)c1ccc(F)cc1)Nc1ccccc1	-4.1%	0.1%	-20.5%	6.3%
CCc1ccc(NC(=O)[C@H](Cc2ccccc2)NC(=O)C2CCN(C(=O)[C@@H](N)CC(C)C)CC2)cc1	-9.4%	-5.8%	250.4%	-1.3%
Cn1cnnc1-c1cccc(NC(=O)c2cc(F)c(F)cc2Cl)c1	-0.5%	-5.9%	-8.8%	·
COC(=O)C1=C(C)N(c2ccc(F)c(Cl)c2)C(=O)C1	0.9%	-5.8%	-26.7%	25.1µM*
CCOc1ccc(S(=O)(=O)NCC(c2ccco2)S(=O)(=O)c2cccs2)cc1 (stereo not given)	2.5%	·	·	0.1µM*
Cc1ccc(Cn2ccsc2=NC(=O)COC(=O)c2ccc(NC(=O)CC#N)cc2)cc1	-14.3%	·	-41.1%	-4.3%
COC(=O)[C@H](CCCN=C(N)N)NC(=O)CCCc1c(-c2ccccc2)[nH]c2c(F)cc(F)cc12	·	-0.1%	·	·
Cc1ccc(Cl)cc1N1CCN(C(=O)c2ccc(CS(=O)Cc3ccc(Cl)cc3)o2)CC1 (stereo not given)	-0.6%	·	160.2%	44.7µM*
O=C(N/N=C/c1ccc(-c2ccc(S(=O)(=O)Nc3ncccn3)cc2)o1)c1cc2ccccc2cc1O	-12.5%	-2.0%	20µM*	43.0%
Cc1ccc(S(=O)(=O)NCC(c2ccco2)S(=O)(=O)c2ccccc2)cc1 (stereo not given)	?	·	-10.4%	0.398µM*
COc1ccc(-c2c(C#Cc3ccsc3)c3cc(-c4ccc5cc[nH]c5c4)ccc3n2C)cc1	·	·	-23.6%	·
CCCCCCN1C(=O)C(O)=C(C(C)=O)C1c1ccccc1[N+](=O)[O-] (stereo not given)	4.2%	-15.0%	-13.6%	·
O=C(Sc1ccc(Cl)cc1)c1cccc(Cn2cc(C(F)(F)F)ccc2=O)c1	9.6%	-3.3%	-8.4%	20µM*
CCOC(=O)c1sc2cccc(F)c2c1S(=O)(=O)N1CCN(c2cccc(Cl)c2)CC1	-4.8%	·	·	-10.3%
C=CC(C1=CC(=O)C(OC)=C(OC)C1=O)c1ccccc1 (stereo not given)	·	17.7µM*	·	·
SMILES	AmpC detergent	FBPA Giardia inh	AmpC inh no detg	Sm TGR inh
Cc1ccc2cc(CN(Cc3ccco3)C(=O)c3cccs3)c(=O)[nH]c2c1	-5.0%	6.3%	-30.9%	39.8µM*
O=C(N/N=C/c1ccc(N2CCOCC2)cc1)c1ccc(O)cc1	0.1%	5.6%	-33.7%	44.7µM*
COc1cccc(NC(=O)c2cc3ccccc3cc2OC)c1	-3.5%	0.3%	-55.9%	-10.3%
COc1ccc(-c2nn(CCC#N)cc2C=C(C#N)C#N)cc1	-0.7%	?	0.5%	25.1µM*
Cc1ccc(S(=O)(=O)N(C)C)cc1NC(=S)NCCCn1ccnc1	?	-0.3%	-15.7%	?
COc1cccc(-n2c(O)c(C=NCc3ccc4c(c3)OCO4)c(=O)[nH]c2=O)c1	-6.7%	3.3%	-28.1%	-0.3%
COc1ccc(C(C)=O)cc1COC(=O)c1cnc(Cl)c(Cl)c1	-3.6%	1.2%	-10.6%	1.41µM*
CCCC(=O)Nc1ccc2c(c1)C(=O)NC2=O	-16.3%	-6.5%	44.7µM*	-0.3%
Cc1cc2cc(CNC(=O)Nc3ccccc3)ccc2[nH]1	-3.8%	-9.9%	22.4µM*	-15.3%
Nc1ncnc2c1ncn2[C@@H]1O[C@H](C(=O)N2CCN(CC(=O)Nc3cccc4c3CNC4=O)CC2)[C@@H](O)[C@H]1O	·	-20.6%	·	·
Cc1cc(C)cc(NC(=O)C2C3C=CC(O3)C2C(=O)O)c1 (stereo not given)	3.3%	-4.3%	-10.9%	-34.1%
Cc1ccc(C(=O)C2=C(O)C(=O)N(CCN3CCOCC3)C2c2ccccn2)o1 (stereo not given)	-8.8%	?	-18.5%	44.7µM*
COC(=O)/C(=C/c1ccco1)NC(=O)c1ccc(Br)o1	-10.7%	-19.1%	-19.7%	22.4µM*
COC(=O)CN1C(=O)CSc2ccc(S(=O)(=O)Nc3cccc(C)c3C)cc21	3.6%	·	·	-0.3%
COc1ccc(-c2ccc(=O)[nH]n2)cc1	-0.7%	-3.7%	-13.4%	-28.0%
O=C(CNC(=O)c1ccccc1)OC(C(=O)c1ccccc1)c1ccccc1 (stereo not given)	2.4%	1.3%	-37.0%	-3.2%
Cc1cc(C)nc(NC(=O)c2cnc3sccn3c2=O)n1	?	2.5%	39.8µM*	-1.2%
COc1ccccc1NC(=O)C(CC=C(Cl)Cl)C(C)=O (stereo not given)	4.2%	11.1%	-10.9%	35.5µM*
Cc1cccc(CNC(=O)c2ccc(Cn3c(=O)c4cccn4c4cccnc43)cc2)c1	-8.4%	·	·	3.9%
CCOC(=O)c1ccc(-c2ccc(CO)o2)cc1	?	8.1%	-34.5%	35.5µM*
COc1cccc(N(CC(=O)NCCSCc2ccco2)S(=O)(=O)c2ccccc2)c1	3.7%	·	-7.5%	?
CCOP(=O)(OCC)c1nc(-c2ccc(Cl)cc2Cl)oc1N1CCOCC1	3.8%	-0.1%	225.8%	·
O=C(Nc1ccc(C(F)(F)F)cc1Cl)c1ccc(Cn2cc(Br)cn2)o1	3.1%	9.3%	·	44.7µM*
O=C(NN=Cc1ccc(F)cc1)c1cccc(S(=O)(=O)N2CCCC2)c1	·	·	-21.5%	·
CCOc1ccc(N2C(=O)CC(NCC#N)C2=O)cc1 (stereo not given)	-10.2%	-2.8%	-19.8%	2.82µM*
